# The source made the active and inactive calls. The calls were made as follows: active = hit-call score of the fitted dose curve at least 0.9, where 1 is the maximum; inactive = score below 0.9.
# How the values were obtained:
# [1] = ATG_Ets_CIS: Attagene CIS-FACTORIAL HepG2 Assay for human Erythroblast Transformation Specific (ETS) (AID 2282941); details: HepG2 ETS cis-reporter transcription, actives raise or lower the signal
# Outline: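 Cis-regulated reporter mRNA induction in HepG2 (transient transfection), 24 h exposure, RT-PCR plus capillary electrophoresis detection; DMSO serves as negative control and baseline.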
# [2] = biological target: Hepatocyte nuclear factor 3-beta (Homo sapiens) (UniProt Q9Y261); experiment: ATG_FoxA2_CIS: Attagene CIS-FACTORIAL HepG2 Assay for human Forkhead box A2 (FOXA2) (AID 2282942); details: HepG2 cis-reporter transcription factor activity, 24 h; actives raise or lower the signal
# Outline: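 Transient MRTU transfection of HepG2 liver cells; 24 h treatment; total RNA → oligo(dT) RT → PCR → FAM primer extension → HpaI cut → CE. Bidirectional fit vs DMSO.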
# [3] = ATG_FoxO_CIS: Attagene CIS-FACTORIAL HepG2 Assay for human Forkhead box O (FoxO) (AID 2282943); details: HepG2 Attagene cis-reporter, FoxO element, mRNA; actives raise or lower the signal
# Outline: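 HepG2 cells transiently transfected with cis-promoter-driven multiple reporter transcription units; 24 h after chemical dosing, reporter mRNA quantified by RT-PCR, fluorescent primer extension, HpaI digestion and capillary electrophoresis. Bidirectional fitting versus DMSO baseline.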
# [4] = ATG_GATA_CIS: Attagene CIS-FACTORIAL HepG2 Assay for human GATA Binding Protein (AID 2282944); details: HepG2 GATA cis-element reporter, Attagene multiplex mRNA; actives raise or lower the signal
# Outline: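 Endogenous transcription factor activity was captured through cis-promoter-driven reporters in transfected HepG2 cells. After 24 h exposure, reporter transcripts were quantified by RT-PCR with fluorescent capillary electrophoresis, and responses fitted both directions against DMSO.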
# [5] = ATG_GLI_CIS: Attagene CIS-FACTORIAL HepG2 Assay for human Zinc Finger Protein GLI1 (AID 2282945); details: HepG2, Attagene cis-factorial reporter mRNA, GLI element; actives raise or lower the signal
# Outline: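 HepG2 cells transiently transfected with cis-promoter multiplexed reporter units report endogenous transcription factor activity. After 24 h chemical exposure, reporter mRNA was quantified by RT-PCR, 6-FAM labelling, HpaI digestion and capillary electrophoresis, with bidirectional fitting against DMSO.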
# [6] = biological target: Bile acid receptor (Homo sapiens) (UniProt Q96RI1); experiment: ATG_IR1_CIS: Attagene CIS-FACTORIAL HepG2 Assay for human Nuclear Receptor Subfamily 1 Group H Member 4 (NR1H4), IR1 submotif (AID 2282946); details: IR1 reporter transcription, actives raise or lower the signal
# Outline: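 Readout: reporter transcript levels by RT-PCR with fluorescent capillary electrophoresis, from HepG2 cells transiently transfected with multiplexed cis-regulated reporters and dosed 24 h. Gain- or loss-of-signal fitted versus DMSO negative control.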
# [7] = ATG_GRE_CIS: Attagene CIS-FACTORIAL HepG2 Assay for human Glucocorticoid Response Elements (GRE) (AID 2282947); details: HepG2 GRE cis-reporter, Attagene multiplex mRNA; actives raise or lower the signal
# Outline: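 Cells (HepG2) bearing transfected cis-promoter reporter transcription units were treated with chemical for 24 hours. Reporter mRNA was measured via RT-PCR with capillary electrophoresis, and activity was fitted in both directions relative to DMSO.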
# [8] = ATG_ISRE_CIS: Attagene CIS-FACTORIAL HepG2 Assay for human Interferon Regulatory Factor 1 (IRF1) binding to an Interferon-Stimulated Response Element (ISRE) (AID 2282948); details: HepG2 ISRE cis-reporter (Attagene), mRNA transcription readout; actives raise or lower the signal
# Outline: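 Multiplexed mRNA reporter readout in human liver HepG2 cells: cis-element-driven reporters transfected, compound added for 24 h, transcripts amplified, fluorescently labelled and sized by capillary electrophoresis; curve fitting bidirectional against DMSO.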
# [9] = ATG_M_32_CIS: Attagene CIS-FACTORIAL HepG2 Assay for M32 Transcription Factor (Internal Marker) (AID 2282949); details: HepG2 Attagene cis-factorial M32 reporter, mRNA; actives raise or lower the signal;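 also: background control marker of the multiplexed CIS panel rather than a real target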
# Outline: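 HepG2 human liver cells transiently transfected with cis-promoter-driven multiple reporter transcription units, dosed 24 h. Reporter mRNA quantified by RT-PCR, FAM-labelled primer extension, HpaI digest and capillary electrophoresis; bidirectional fit versus DMSO baseline.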
# [10] = ATG_M_06_CIS: Attagene CIS-FACTORIAL HepG2 Assay for M06 Transcription Factor (Internal Marker) (AID 2282950); details: HepG2 Attagene CIS-FACTORIAL M06 internal marker reporter; actives raise or lower the signal
# Outline: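 Steps: transfect HepG2 with multiplexed cis-element reporter constructs; dose chemical 24 h; extract RNA with DNase treatment; reverse-transcribe, PCR-amplify, 6-FAM label, HpaI digest; separate fragments by capillary electrophoresis. Activity fitted both directions versus DMSO.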
# [11] = biological target: Hypoxia-inducible factor 1-alpha (Homo sapiens) (UniProt Q16665); experiment: ATG_HIF1a_CIS: Attagene CIS-FACTORIAL HepG2 Assay for human Hypoxia Inducible Factor 1 (HIF1A) (AID 2282951); details: HepG2 Attagene cis-factorial HIF1a reporter transcription; actives raise or lower the signal
# Outline: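 Transient MRTU transfection of human HepG2 liver cells, 24 h compound treatment, then total RNA isolation, oligo(dT) reverse transcription, PCR amplification, fluorescent labelling and capillary electrophoresis of reporter fragments. Gain or loss relative to DMSO.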
# [12] = biological target: Hepatocyte nuclear factor 6 (Homo sapiens) (UniProt Q9UBC0); experiment: ATG_HNF6_CIS: Attagene CIS-FACTORIAL HepG2 Assay for human Hepatocyte Nuclear Factor 6 (HNF6) (AID 2282952); details: HepG2 Attagene cis-factorial HNF6 reporter transcription; actives raise or lower the signal
# Outline: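 Activity values derive from bidirectional fitting against DMSO of reporter mRNA levels, measured by capillary electrophoresis of labelled RT-PCR products from HepG2 cells exposed 24 h.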
# [13] = biological target: Heat shock factor protein 1 (Homo sapiens) (UniProt Q00613); experiment: ATG_HSE_CIS: Attagene CIS-FACTORIAL HepG2 Assay for human Heat Shock Transcription Factor 1 (HSE) (AID 2282953); details: HepG2 HSE cis-reporter, Attagene RNA transcription; actives raise or lower the signal
# Outline: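 Cells were transfected with cis-element-driven reporter constructs, dosed for 24 h, then total RNA was reverse-transcribed and reporter cDNA amplified, FAM-labelled and digested with HpaI. Fragments were resolved by capillary electrophoresis; gain or loss was fitted against DMSO.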
# [14] = ATG_MRE_CIS: Attagene CIS-FACTORIAL HepG2 Assay for human Metal Responsive Element (MRE) (AID 2282954); details: HepG2 MRE cis-reporter transcription, Attagene multiplex; actives raise or lower the signal
# Outline: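 Cells were transfected with cis-promoter reporter transcription units, then dosed for 24 h. RNA was reverse-transcribed, amplified, fluorescently labelled and resolved by capillary electrophoresis, and activity was fitted in both directions relative to DMSO.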
# [15] = ATG_PBREM_CIS: Attagene CIS-FACTORIAL HepG2 Assay for human Phenobarbital-responsive Enhancer Module (PBREM) (AID 2282955); details: HepG2 PBREM cis-reporter, Attagene multiplexed transcription; actives raise or lower the signal
# Outline: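 Endogenous transcription factors in human liver HepG2 cells drive a PBREM cis-element reporter, whose transcript level after 24 h treatment is quantified by RT-PCR with capillary electrophoresis; activity fitted in both directions against DMSO.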
# [16] = biological target: Paired box protein Pax-6 (Homo sapiens) (UniProt P26367); experiment: ATG_Pax6_CIS: Attagene CIS-FACTORIAL HepG2 Assay for human Paired Box 6 (PAX6) (AID 2282956); details: HepG2 CIS-FACTORIAL PAX6 reporter transcription, RNA readout; actives raise or lower the signal
# Outline: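 Fluorescent RT-PCR products separated by capillary electrophoresis report PAX6-linked promoter mRNA in HepG2 cells 24 h post-dose. Curves fitted bidirectionally, DMSO as negative control.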
# [17] = ATG_PXRE_CIS: Attagene CIS-FACTORIAL HepG2 Assay for human Pregnane X Receptor Element (PXRE) (AID 2282957); details: HepG2 Attagene CIS-FACTORIAL PXRE reporter, mRNA; actives raise or lower the signal
# Outline: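 Fluorescent capillary electrophoresis of amplified reporter cDNA gave the signal, collected 24 h after dosing HepG2 cells that held transfected cis-element reporter constructs.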
# [18] = ATG_PPRE_CIS: Attagene CIS-FACTORIAL HepG2 Assay for human Peroxisome Proliferator-activated Response Element (PPRE) (AID 2282958); details: HepG2 PPRE cis-element reporter, Attagene transcription factor profiling; actives raise or lower the signal
# Outline: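 HepG2, transient MRTU transfection (cis promoter elements, endogenous TFs). 24 h dosing. RNA → oligo(dT) RT → PCR → 6-FAM primer extension → HpaI digest → CE. Bidirectional fit vs DMSO.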
# [19] = ATG_RORE_CIS: Attagene CIS-FACTORIAL HepG2 Assay for human RAR-related Orphan Receptor Element (RORE) (AID 2282959); details: HepG2 Attagene cis-factorial RORE reporter, mRNA; actives raise or lower the signal
# Outline: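 Transient MRTU transfection of human HepG2 liver cells (FuGene 6); 24 h compound exposure; TriZol RNA, oligo(dT) RT, PCR, FAM labeling, HpaI cut, CE fragment analysis. DMSO = negative control/baseline.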
# [20] = ATG_ERE_CIS: Attagene CIS-FACTORIAL HepG2 Assay for Estrogen Response Element (ERE) (AID 2282940); details: HepG2 ERE cis-reporter, Attagene RNA transcript; actives raise or lower the signal
# Outline: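 Cells used were human hepatoma HepG2, transfected with multiple reporter transcription units under cis-regulatory promoters. Reporter mRNA, read 24 h post-dosing via fluorescent RT-PCR products on capillary electrophoresis, was fitted bidirectionally relative to DMSO.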
# Sequence of Bile acid receptor (Homo sapiens) (Q96RI1 whole entry, looked up): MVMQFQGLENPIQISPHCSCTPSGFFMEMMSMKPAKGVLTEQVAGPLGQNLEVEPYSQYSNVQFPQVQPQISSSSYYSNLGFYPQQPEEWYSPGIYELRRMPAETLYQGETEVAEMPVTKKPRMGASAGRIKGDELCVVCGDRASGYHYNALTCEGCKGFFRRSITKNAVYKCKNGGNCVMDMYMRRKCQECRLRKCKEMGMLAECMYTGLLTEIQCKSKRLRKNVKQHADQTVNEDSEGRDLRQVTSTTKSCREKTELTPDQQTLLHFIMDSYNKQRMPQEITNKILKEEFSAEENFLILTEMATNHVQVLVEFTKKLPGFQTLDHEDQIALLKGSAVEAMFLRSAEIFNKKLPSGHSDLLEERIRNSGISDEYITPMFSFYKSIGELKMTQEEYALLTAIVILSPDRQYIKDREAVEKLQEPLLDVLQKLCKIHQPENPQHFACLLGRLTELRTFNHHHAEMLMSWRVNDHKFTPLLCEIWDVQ
# Sequence of Hepatocyte nuclear factor 3-beta (Homo sapiens) (Q9Y261 whole entry, looked up): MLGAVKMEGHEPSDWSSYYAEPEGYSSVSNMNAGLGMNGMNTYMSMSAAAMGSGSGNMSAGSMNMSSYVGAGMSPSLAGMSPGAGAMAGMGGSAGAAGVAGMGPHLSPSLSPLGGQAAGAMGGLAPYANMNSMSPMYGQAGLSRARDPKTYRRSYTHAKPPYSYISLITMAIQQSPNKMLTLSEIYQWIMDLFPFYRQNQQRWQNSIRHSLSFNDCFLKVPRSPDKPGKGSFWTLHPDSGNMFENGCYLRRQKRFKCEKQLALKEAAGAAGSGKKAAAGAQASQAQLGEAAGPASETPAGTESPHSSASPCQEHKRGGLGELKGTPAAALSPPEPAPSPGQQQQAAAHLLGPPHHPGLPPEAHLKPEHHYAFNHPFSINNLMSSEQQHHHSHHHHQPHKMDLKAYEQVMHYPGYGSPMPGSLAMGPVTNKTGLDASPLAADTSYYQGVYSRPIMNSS
# Sequence of Hypoxia-inducible factor 1-alpha (Homo sapiens) (Q16665 whole entry, looked up, the tested form may be a part): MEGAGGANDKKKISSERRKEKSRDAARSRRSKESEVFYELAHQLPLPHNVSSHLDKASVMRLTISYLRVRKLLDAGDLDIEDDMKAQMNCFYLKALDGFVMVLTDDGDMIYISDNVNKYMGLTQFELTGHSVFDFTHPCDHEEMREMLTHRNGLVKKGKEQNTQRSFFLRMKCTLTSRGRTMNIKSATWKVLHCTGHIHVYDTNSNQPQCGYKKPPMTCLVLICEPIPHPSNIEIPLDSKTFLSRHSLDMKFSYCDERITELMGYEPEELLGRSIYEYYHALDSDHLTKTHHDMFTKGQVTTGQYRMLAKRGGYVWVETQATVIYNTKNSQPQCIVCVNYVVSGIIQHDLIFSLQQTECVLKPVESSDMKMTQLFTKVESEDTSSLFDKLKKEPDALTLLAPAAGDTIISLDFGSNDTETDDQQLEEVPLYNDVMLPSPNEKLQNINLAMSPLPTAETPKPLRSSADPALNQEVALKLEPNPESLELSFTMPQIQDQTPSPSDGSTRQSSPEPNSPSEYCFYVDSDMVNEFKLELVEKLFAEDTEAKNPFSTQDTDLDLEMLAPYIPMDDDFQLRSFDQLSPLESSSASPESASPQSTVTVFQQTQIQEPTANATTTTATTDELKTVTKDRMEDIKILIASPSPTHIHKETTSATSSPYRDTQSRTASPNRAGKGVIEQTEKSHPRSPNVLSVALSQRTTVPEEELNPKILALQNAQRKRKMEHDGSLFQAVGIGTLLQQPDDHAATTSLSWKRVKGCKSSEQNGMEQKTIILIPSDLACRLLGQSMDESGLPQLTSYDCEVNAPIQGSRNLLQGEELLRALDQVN
# Sequence of Paired box protein Pax-6 (Homo sapiens) (P26367 whole entry, looked up): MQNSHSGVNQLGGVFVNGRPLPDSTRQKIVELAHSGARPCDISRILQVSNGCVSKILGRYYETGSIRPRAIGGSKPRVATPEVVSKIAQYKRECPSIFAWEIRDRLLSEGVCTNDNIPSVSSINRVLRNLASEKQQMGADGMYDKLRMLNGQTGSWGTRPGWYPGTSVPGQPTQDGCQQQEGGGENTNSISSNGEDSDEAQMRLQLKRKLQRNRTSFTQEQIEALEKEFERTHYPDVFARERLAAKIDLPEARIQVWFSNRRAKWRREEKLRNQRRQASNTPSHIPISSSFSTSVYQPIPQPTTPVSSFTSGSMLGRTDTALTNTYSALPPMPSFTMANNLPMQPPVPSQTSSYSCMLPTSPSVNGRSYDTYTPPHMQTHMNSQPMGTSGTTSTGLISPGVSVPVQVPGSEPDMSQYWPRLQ
# Sequence of Heat shock factor protein 1 (Homo sapiens) (Q00613 whole entry, looked up, the tested form may be a part): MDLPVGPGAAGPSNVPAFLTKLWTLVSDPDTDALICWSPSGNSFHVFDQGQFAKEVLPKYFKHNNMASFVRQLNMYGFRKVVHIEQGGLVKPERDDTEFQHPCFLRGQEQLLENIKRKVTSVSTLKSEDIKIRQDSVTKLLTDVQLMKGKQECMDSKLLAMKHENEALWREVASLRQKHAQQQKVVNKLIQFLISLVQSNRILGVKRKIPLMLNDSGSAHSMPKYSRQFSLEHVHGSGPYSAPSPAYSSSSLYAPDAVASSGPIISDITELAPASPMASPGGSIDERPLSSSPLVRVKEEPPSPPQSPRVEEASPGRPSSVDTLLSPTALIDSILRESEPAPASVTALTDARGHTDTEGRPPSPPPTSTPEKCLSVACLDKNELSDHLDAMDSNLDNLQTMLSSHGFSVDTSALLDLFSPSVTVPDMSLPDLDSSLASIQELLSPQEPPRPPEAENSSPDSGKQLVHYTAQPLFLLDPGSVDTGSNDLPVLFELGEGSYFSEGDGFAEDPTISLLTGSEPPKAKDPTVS
# Sequence of Hepatocyte nuclear factor 6 (Homo sapiens) (Q9UBC0 whole entry, looked up): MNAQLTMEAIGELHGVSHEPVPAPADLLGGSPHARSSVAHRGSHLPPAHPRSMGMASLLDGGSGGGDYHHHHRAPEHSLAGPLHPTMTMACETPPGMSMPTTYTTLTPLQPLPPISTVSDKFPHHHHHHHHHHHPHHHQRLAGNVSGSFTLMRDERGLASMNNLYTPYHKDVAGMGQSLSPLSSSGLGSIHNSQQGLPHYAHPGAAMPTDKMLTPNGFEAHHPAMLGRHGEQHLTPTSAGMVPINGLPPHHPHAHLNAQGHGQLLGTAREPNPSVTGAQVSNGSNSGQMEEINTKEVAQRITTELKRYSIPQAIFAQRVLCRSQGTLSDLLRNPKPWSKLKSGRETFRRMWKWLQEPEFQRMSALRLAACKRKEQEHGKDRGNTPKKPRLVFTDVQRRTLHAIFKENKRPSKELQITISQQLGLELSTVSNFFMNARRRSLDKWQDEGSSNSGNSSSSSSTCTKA
structure (smiles),measurement,setting,value
Cc1cc(Cl)ccc1OCCCC(=O)O,outcome,[1],inactive
same,outcome,[2],inactive
same,outcome,[3],inactive
same,outcome,[4],inactive
same,outcome,[5],inactive
same,outcome,[6],inactive
same,outcome,[7],inactive
same,outcome,[8],inactive
same,outcome,[9],inactive
same,outcome,[10],inactive
same,outcome,[11],inactive
same,outcome,[12],inactive
same,outcome,[13],inactive
same,outcome,[14],inactive
same,outcome,[15],inactive
same,outcome,[16],inactive
same,outcome,[17],inactive
same,outcome,[18],inactive
same,outcome,[19],inactive
CC1CC(=O)O1 (stereo not given),outcome,[1],inactive
same,outcome,[2],inactive
same,outcome,[3],inactive
same,outcome,[4],inactive
same,outcome,[5],inactive
same,outcome,[6],inactive
same,outcome,[7],inactive
same,outcome,[8],inactive
same,outcome,[9],inactive
same,outcome,[10],inactive
same,AC50,[11],88000 nM (active)
same,outcome,[12],inactive
same,outcome,[13],inactive
same,outcome,[14],inactive
same,outcome,[16],inactive
same,outcome,[17],inactive
same,outcome,[18],inactive
same,outcome,[19],inactive
Cc1cc(Cl)ccc1O,outcome,[1],inactive
same,outcome,[2],inactive
same,outcome,[3],inactive
same,outcome,[4],inactive
same,outcome,[5],inactive
same,outcome,[6],inactive
same,outcome,[7],inactive
same,outcome,[8],inactive
same,outcome,[9],inactive
same,outcome,[10],inactive
same,outcome,[11],inactive
same,outcome,[12],inactive
same,outcome,[13],inactive
same,outcome,[14],inactive
same,outcome,[15],inactive
same,outcome,[16],inactive
same,outcome,[17],inactive
same,outcome,[18],inactive
same,outcome,[19],inactive
COC(=O)Nc1cccc(OC(=O)Nc2cccc(C)c2)c1,outcome,[1],inactive
same,outcome,[2],inactive
same,outcome,[3],inactive
same,outcome,[4],inactive
same,outcome,[5],inactive
same,outcome,[6],inactive
same,outcome,[7],inactive
same,outcome,[8],inactive
same,outcome,[9],inactive
same,outcome,[10],inactive
same,outcome,[11],inactive
same,outcome,[12],inactive
same,outcome,[14],inactive
same,outcome,[15],inactive
same,outcome,[16],inactive
same,outcome,[17],inactive
same,outcome,[19],inactive
C=CC(Cl)CCl (stereo not given),outcome,[1],inactive
same,outcome,[2],inactive
same,outcome,[3],inactive
same,outcome,[4],inactive
same,outcome,[5],inactive
same,outcome,[6],inactive
same,outcome,[7],inactive
same,outcome,[8],inactive
same,outcome,[9],inactive
same,outcome,[10],inactive
same,outcome,[11],inactive
same,outcome,[12],inactive
same,outcome,[13],inactive
same,outcome,[14],inactive
same,outcome,[15],inactive
same,outcome,[16],inactive
same,outcome,[19],inactive
Nc1nc(N)nc(Cl)n1,outcome,[20],inactive
same,outcome,[1],inactive
same,outcome,[2],inactive
same,outcome,[4],inactive
same,outcome,[5],inactive
same,outcome,[7],inactive
same,outcome,[8],inactive
same,outcome,[9],inactive
same,outcome,[10],inactive
same,outcome,[11],inactive
same,outcome,[12],inactive
same,outcome,[13],inactive
same,outcome,[15],inactive
same,outcome,[16],inactive
same,outcome,[17],inactive
same,outcome,[19],inactive
ClCCN1CCOCC1,outcome,[20],inactive
same,outcome,[1],inactive
same,outcome,[2],inactive
same,outcome,[4],inactive
same,outcome,[5],inactive
same,outcome,[7],inactive
same,outcome,[8],inactive
same,outcome,[9],inactive
same,outcome,[11],inactive
same,outcome,[12],inactive
same,outcome,[13],inactive
same,outcome,[14],inactive
same,outcome,[16],inactive
same,outcome,[17],inactive
same,outcome,[18],inactive
same,outcome,[19],inactive
CC(C)[C@H](C(=O)OC(C#N)c1cccc(Oc2ccccc2)c1)c1ccc(OC(F)F)cc1 (stereo not given in full),outcome,[1],inactive
same,outcome,[2],inactive
same,outcome,[3],inactive
same,outcome,[4],inactive
same,outcome,[5],inactive
same,outcome,[6],inactive
same,outcome,[7],inactive
same,outcome,[8],inactive
same,outcome,[9],inactive
same,outcome,[11],inactive
same,outcome,[12],inactive
same,outcome,[13],inactive
same,outcome,[14],inactive
same,AC50,[15],1180 nM (active)
same,outcome,[16],inactive
same,AC50,[17],396 nM (active)
same,outcome,[18],inactive
same,outcome,[19],inactive

# Source: PubChem BioAssay (EPA / NIEHS)
